We go through five compounds from PubChem BioAssay.

Active and inactive are the calls of the source.

The nature of assay [1]: compounds binding Alexa647 anti-His antibody – biochemical, small-molecule microarray, 635 nm fluorescence, artefact control for SMM control protein annotation, primary screen (AID 1128).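 Further: score merges feature fluorescence with signal-to-noise for each printed compound spot.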 As to conditions: higher = more signal.
Assay [2] has as its system Human papillomavirus type 1a E7 protein (residues 1-88). In words: HPV1a E7 small-molecule binders, primary screen, biochemical, small-molecule microarray, residues 1-88, 635 nm (AID 1129). The settings on record: small-molecule microarray binding, fluorescence 635 nm; higher = more signal.
In assay [3] the target is Focal adhesion kinase 1 (Homo sapiens) (UniProt Q05397). In words: PTK2 protein binding on printed compound slides – biochemical, small-molecule microarray, 635/667 nm fluorescence, BSA, DTT, primary screen (AID 1130).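 Further: composite of spot emission at 667 nm and signal to noise over triplicate slides.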 The settings on record: 635 nm fluorescence, higher = more signal.
Focal adhesion kinase 1 (Homo sapiens), sequence (Q05397 whole entry, looked up): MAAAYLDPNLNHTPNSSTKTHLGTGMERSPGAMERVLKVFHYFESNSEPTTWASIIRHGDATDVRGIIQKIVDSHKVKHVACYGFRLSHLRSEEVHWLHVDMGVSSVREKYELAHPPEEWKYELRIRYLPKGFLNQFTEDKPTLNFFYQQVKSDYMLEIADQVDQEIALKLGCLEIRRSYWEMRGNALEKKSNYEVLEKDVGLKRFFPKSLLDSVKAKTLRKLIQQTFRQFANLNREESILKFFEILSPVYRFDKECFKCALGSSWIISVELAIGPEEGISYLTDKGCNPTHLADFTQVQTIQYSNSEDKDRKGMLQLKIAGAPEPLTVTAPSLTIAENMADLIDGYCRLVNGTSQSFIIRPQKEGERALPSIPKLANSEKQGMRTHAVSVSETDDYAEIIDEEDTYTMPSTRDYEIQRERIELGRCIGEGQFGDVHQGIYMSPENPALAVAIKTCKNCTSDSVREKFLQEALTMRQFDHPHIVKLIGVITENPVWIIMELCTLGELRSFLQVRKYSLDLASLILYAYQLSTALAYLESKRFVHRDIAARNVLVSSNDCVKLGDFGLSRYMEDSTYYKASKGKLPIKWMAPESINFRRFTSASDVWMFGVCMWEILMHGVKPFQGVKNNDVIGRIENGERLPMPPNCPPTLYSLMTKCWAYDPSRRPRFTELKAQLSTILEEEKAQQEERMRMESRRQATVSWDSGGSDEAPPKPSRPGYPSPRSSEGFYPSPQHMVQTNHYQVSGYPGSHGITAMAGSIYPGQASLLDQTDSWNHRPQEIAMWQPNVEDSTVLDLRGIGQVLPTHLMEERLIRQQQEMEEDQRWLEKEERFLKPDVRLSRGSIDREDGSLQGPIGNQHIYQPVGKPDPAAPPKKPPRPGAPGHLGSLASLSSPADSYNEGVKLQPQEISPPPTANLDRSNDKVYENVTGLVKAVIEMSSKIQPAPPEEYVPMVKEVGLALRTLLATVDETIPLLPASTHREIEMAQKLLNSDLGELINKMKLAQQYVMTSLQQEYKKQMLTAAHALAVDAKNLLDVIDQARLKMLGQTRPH
Assay [4] relates to Fibrinogen (Alexa647-labelled). Nature of the assay: Alexa647-fibrinogen binding to printed small molecules – biochemical, small-molecule microarray, 635/667 nm fluorescence, artefact control for SMM control-protein annotation, profiling panel (AID 1131).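 Further: z-score merges 667 nm fluorescence with per-spot signal-to-noise over triplicate slides.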 The settings on record: fibrinogen-A647 binding fluorescence, higher = more signal.
Assay [5] has as its target Follistatin (Homo sapiens) (UniProt P19883). Nature of the assay: FST protein binding to printed compounds – biochemical, small-molecule microarray, 635/667 nm fluorescence, primary screen (AID 1132). As to conditions: 635 nm fluorescence, higher = more signal.
The target in assay [6] is Fibroblast growth factor 2 (Homo sapiens) (UniProt P09038). In words: basic fibroblast growth factor binding to printed compounds – biochemical, small-molecule microarray, 635/667 nm fluorescence, primary screen (AID 1133). The settings on record: FGF2, fluorescence 635/667, higher = more signal.
Fibroblast growth factor 2 (Homo sapiens), sequence (P09038 whole entry, looked up): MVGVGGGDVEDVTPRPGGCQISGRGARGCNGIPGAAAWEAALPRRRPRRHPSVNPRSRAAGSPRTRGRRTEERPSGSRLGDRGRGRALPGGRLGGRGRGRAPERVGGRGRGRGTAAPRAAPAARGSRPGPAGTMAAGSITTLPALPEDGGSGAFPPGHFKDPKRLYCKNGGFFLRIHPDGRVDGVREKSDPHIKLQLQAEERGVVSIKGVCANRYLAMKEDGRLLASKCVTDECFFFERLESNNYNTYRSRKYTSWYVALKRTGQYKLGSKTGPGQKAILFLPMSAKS
The nature of assay [7]: JC-1 mitochondrial potential readout, lung cancer cells – cell-based, A549, JC-1 fluorescence, basal, 24 h, 100 nL, profiling panel (AID 1138).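 Further: A549 lung adenocarcinoma cells under basal conditions with no added stimulus; test concentration not given here.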 The settings on record: higher = more signal.
The next assay concerns Lefty1. In words: Lefty1 protein binding to printed compounds – biochemical, small-molecule microarray, 635/667 nm fluorescence, primary screen (AID 1139). As to conditions: fluorescence 635/667, higher = more signal.
The test system of assay [8] is wheat germ agglutinin (Triticum aestivum), Alexa647-labelled. Nature of the assay: Alexa647-WGA lectin binding to printed small molecules – biochemical, small-molecule microarray, 635/667 nm fluorescence, artefact control for SMM control-protein annotation, profiling panel (AID 1140).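 Further: score merges 667 nm feature emission with signal to noise over triplicate slides.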 The settings on record: WGA-A647 binding, 635 nm fluorescence, higher = more signal.

Assay [9] concerns the target Luciferin 4-monooxygenase (Photinus pyralis) (UniProt P08659). Nature of the assay: inhibition of purified Photinus pyralis luciferase – biochemical, luminescence, purified enzyme, 2006 set, primary screen (AID 1141).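 Further: cell-free assay with purified firefly luciferase at 100 ng per well in PBS; test concentration not given here.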 The settings on record: purified firefly luciferase, SteadyGlo luminescence, 30 min; higher = more signal, called active from +8 up or from −8 down.
Assay [10] has as its system Wnt5a (protein binding on small-molecule microarray). Nature of the assay: small molecules binding Wnt5a protein – biophysical, small-molecule microarray, 635/667 nm fluorescence, primary screen (AID 1142).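 Further: fluorescence read at 667 nm with signal to noise per printed feature.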 As to conditions: 635 nm fluorescence, higher = more signal.
Assay [11] is described as follows: ATP-based viability of Huh7 replicon cells – cell-based, CellTiter-Glo luminescence, basal, 48 h, cytotoxicity control for HCV replication inhibitor project, primary screen (AID 1143).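 Further: Huh7 hepatoma cells carrying a hepatitis C replication reporter with no stimulus; test concentration not given here.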 As to conditions: higher = more signal, called active from +8 up or from −8 down.
Assay [12] is described as follows: basal CRE-LacZ reporter activity in PC12 – cell-based, unstimulated, primary screen (AID 1145). The settings on record: no forskolin, luminescence, 4.5 h, higher = more signal, called active from +8 up or from −8 down.
Assay [13] can be described thus: forskolin-driven CRE-LacZ activity in PC12 – cell-based, CRE-LacZ reporter, forskolin-stimulated, primary screen (AID 1146).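 Further: PC12 cells with 6xCRE LacZ reporter stimulated by forskolin 10 µM; beta-galactosidase reporter signal reflecting CREB driven transcription.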 The settings on record: luminescence, 4.5 h, higher = more signal, called active from +8 up or from −8 down.
Assay [14] has as its target Streptavidin (Streptomyces avidinii) (UniProt P22629). Nature of the assay: compounds binding control protein streptavidin – biophysical, small-molecule microarray, 635/667 nm fluorescence, artefact control for SMM compound annotation, primary screen (AID 1147).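 Further: signal reflects streptavidin binding to arrayed compounds as a control protein.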 As to conditions: higher = more signal.
The nature of assay [15]: probe aInhba binding on compound microarray – biochemical, small-molecule microarray, 635/667 nm fluorescence, primary screen (AID 1148).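 Further: score merges 667nm spot fluorescence with signal-to-noise for antibody binding to printed compounds.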 The settings on record: higher = more signal.
Assay [16] concerns the target Torsin-1A (Homo sapiens) (UniProt O14656). In words: TOR1A wild-type binding on microarray – cell lysate, small-molecule microarray, lysate, 635/667 nm, primary screen (AID 1149). As to conditions: COS7 hTOR1A-WT lysate, 635 nm fluorescence, higher = more signal.
The target is the same in assay [17]. Nature of the assay: torsin A mutant lysate binding on microarrays – cell lysate, small-molecule microarray, COS7 lysate, 635/667 nm fluorescence, primary screen (AID 1150).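 Further: score pools 667 nm emission and signal to noise measuring lysate protein binding.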 As to conditions: COS7 hTOR1A mutant lysate, 635 nm fluorescence, higher = more signal.
Assay [18] has as its system Sonic hedgehog protein (Shh). Nature of the assay: Sonic hedgehog microarray binding compounds – biochemical, small-molecule microarray, 635/667 nm fluorescence, primary screen (AID 1151).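 Further: Shh protein binding to compounds spotted on small-molecule microarray slides; score combines spot fluorescence intensity with signal-to-noise across triplicate slides.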 As to conditions: 635 nm fluorescence, higher = more signal.

Streptavidin (Streptomyces avidinii), sequence (P22629 whole entry, looked up): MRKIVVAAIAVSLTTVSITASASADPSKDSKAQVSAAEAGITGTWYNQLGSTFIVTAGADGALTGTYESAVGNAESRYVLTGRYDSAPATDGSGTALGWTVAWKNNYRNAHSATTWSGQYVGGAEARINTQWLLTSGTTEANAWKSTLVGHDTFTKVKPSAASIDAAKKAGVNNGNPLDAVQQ
Follistatin (Homo sapiens), sequence (P19883 whole entry, looked up): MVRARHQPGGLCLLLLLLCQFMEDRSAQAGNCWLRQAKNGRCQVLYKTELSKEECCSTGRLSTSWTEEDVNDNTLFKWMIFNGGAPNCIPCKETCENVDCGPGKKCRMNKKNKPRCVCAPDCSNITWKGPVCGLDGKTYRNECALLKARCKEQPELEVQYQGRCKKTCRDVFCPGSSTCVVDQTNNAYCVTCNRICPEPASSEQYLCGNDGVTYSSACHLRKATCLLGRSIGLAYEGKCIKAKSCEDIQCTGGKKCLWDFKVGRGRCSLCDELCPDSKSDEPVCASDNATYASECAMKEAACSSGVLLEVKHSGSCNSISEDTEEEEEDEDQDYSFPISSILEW
Torsin-1A (Homo sapiens), sequence (O14656 whole entry, looked up): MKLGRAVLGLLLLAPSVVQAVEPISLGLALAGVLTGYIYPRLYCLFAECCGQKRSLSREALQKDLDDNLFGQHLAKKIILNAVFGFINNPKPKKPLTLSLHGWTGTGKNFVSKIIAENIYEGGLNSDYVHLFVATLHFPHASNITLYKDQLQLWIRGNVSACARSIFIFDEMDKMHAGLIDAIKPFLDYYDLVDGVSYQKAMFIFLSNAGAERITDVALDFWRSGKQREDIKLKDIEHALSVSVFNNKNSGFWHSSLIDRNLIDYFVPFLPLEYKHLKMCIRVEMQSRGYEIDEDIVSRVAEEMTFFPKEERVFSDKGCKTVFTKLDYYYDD
Luciferin 4-monooxygenase (Photinus pyralis), sequence (P08659 whole entry, looked up): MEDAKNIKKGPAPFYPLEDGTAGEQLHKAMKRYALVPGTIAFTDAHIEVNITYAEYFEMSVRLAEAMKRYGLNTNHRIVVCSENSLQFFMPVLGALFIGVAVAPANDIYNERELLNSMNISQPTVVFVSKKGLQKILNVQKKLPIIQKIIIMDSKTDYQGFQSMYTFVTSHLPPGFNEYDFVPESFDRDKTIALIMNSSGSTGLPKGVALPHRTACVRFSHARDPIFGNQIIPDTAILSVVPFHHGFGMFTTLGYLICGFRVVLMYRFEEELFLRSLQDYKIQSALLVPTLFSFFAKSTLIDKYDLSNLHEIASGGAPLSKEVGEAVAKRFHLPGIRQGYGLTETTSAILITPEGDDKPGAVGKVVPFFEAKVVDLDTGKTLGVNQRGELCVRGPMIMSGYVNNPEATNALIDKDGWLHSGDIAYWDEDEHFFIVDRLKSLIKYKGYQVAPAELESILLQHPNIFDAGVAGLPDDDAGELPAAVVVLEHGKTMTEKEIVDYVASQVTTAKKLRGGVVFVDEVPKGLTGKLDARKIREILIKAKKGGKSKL

For `Cc1ccc(S(=O)(=O)N[C@H]2COC(=O)CC=C[C@H](C)COC(=O)N[C@@H](C)C(=O)CC=C[C@@H]2C)cc1`, the composite z-score in assay [1] was -0.45; in assay [2], -0.368; in assay [3], -0.502; in [4] it was -0.446; in assay [5], 0.953; in assay [6], 1.43. Also, the composite z-score in the assay with Lefty1 is 1.65; in assay [8], -0.557; in assay [10] it was 0.177; in [14], -0.184; in [15], -0.142; with Torsin-1A (Homo sapiens) [16], 0.771. Further, the composite z-score is 0.555 with Torsin-1A (Homo sapiens) [17] and 1.01 in assay [18]. The z-score in assay [7] is 0.204; in [9], -0.537 (inactive); in assay [11] it was -1.67 (inactive); in assay [12] it was 1.6 (inactive); in assay [13], -0.933 (inactive).
As to `O=C1O[C@@H](c2ccccc2)[C@@H](c2ccccc2)N2[C@@H](c3ccc(O)cc3)[C@]3(C(=O)Nc4ccccc43)[C@@H](C(=O)N3CCN(c4ncccn4)CC3)[C@H]12`, the composite z-score was 0.265 in assay [1]; 1.19 in [2]; 0.225 in [3]; 0.179 in [4]; 0.169 in [5]; -0.0433 in [6]. The composite z-score in the assay on Lefty1 is -0.173; in [8], -0.387; in assay [10], -0.0063; in assay [14], -0.6; in assay [15], -0.178; with Torsin-1A (Homo sapiens) [16] it was 0.828. Also, the composite z-score with Torsin-1A (Homo sapiens) [17] was 0.232; in assay [18] it was -0.0193. The z-score in assay [7] was 0.948; in assay [9], -1.51 (inactive); in [11] it was -5 (inactive); in assay [12], -0.815 (inactive); in assay [13] it was -0.245 (inactive).
Regarding `CC(C)[Si](OCCCNS(=O)(=O)c1ccc(Br)cc1)(C(C)C)C(C)C`, the composite z-score in assay [1] was found to be 0.479; in assay [2], 1.04; in assay [3], 0.339; in assay [4], 0.348; in assay [5], 0.928; in assay [6] it was 0.828. Moreover, the composite z-score in the assay on Lefty1 worked out at 0.513; in assay [8], 0.622; in [10], 0.0488; in [14] it was 0.623; in assay [15], 0.0161; with Torsin-1A (Homo sapiens) [16] it was 0.923. The composite z-score with Torsin-1A (Homo sapiens) [17] came out at 0.31; in assay [18], 0.72. Besides, the z-score in assay [7] is -0.87; in [9], -1.22 (inactive); in assay [11] it was -5.53 (inactive); in assay [12], -0.752 (inactive); in assay [13], -0.4 (inactive).
For `CO[C@H]1COC(=O)[C@H](Cc2ccccc2)NC(=O)CC=C[C@@H](C)[C@H](OC)COC(=O)CC=C[C@@H]1C`, the composite z-score in assay [1] was 0.809; in assay [2], 0.779; in [3] it was -0.237; in assay [4], 0.256; in assay [5], 0.424; in assay [6] it was 0.144. Besides, the composite z-score with Lefty1 was 0.492; in assay [8], -0.12; in assay [10] it was 0.175; in assay [14] it was -0.129; in assay [15] it was -0.0954; with Torsin-1A (Homo sapiens) [16] it was 0.109. Moreover, the composite z-score with Torsin-1A (Homo sapiens) [17] stood at 0.189; in assay [18], 0.549. In addition, the z-score is 1.64 in assay [7]; -1.27 (inactive) in assay [9]; -1.21 (inactive) in assay [11]; -0.567 (inactive) in assay [12]; -1.15 (inactive) in assay [13].
As for `CO[C@H]1O[C@H](CO)[C@@H](OC(=O)CCc2ccccc2)[C@@H]2OC(=O)[C@H](Cc3cccc(Br)c3)C/C=C/C[C@@H](Cc3cccc(Br)c3)C(=O)O[C@@H]12`, the composite z-score in assay [1] is 0.345; in assay [2] it was 0.399; in assay [3] it was -0.0961; in assay [4], 0.0162; in [5], -1.19; in assay [6], -0.706. The composite z-score with Lefty1 was -0.752; in assay [8], 0.978; in [10] it was -0.0182; in [14], -0.115; in assay [15], -0.147; in the assay with Torsin-1A (Homo sapiens) [16], 1.07. Moreover, the composite z-score was 0.358 with Torsin-1A (Homo sapiens) [17] and -0.149 in assay [18]. Also, the z-score in assay [7] was 0.309; in [9], -1.07 (inactive); in assay [11], -3.47 (inactive); in [12], -0.198 (inactive); in assay [13], -0.896 (inactive).
